Compound activity: PubChem, National Center for Advancing Translational Sciences (NCATS)
GALK inh: qHTS Assay for Inhibitors of Human Galactokinase (GALK); Purified GALK, Kinase-Glo residual ATP luminescence; hit rate 0.007% among 270,000; Potency, µM (highest dose often 57.5 µM), inactives show at the highest dose activity change, negative = inhibition, actives largely listed as inhibitors; AID 1868, 2009; P51570; note: potency is the fitted concentration of half-maximal effect; % is set by controls: 0 for no effect and ±100 for the full control effect
Target sequence (P51570 whole entry, looked up): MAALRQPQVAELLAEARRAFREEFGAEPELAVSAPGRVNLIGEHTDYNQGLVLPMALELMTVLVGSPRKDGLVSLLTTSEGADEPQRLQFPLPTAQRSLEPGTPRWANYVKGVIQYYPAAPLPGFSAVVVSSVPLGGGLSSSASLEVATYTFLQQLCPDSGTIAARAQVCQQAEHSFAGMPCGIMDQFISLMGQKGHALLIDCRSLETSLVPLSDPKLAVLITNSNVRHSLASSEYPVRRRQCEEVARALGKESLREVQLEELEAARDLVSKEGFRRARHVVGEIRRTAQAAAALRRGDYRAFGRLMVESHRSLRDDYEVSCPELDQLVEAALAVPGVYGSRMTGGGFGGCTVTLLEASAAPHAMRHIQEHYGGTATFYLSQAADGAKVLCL
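5 nM enzyme, 35 uM ATP, 100 uM galactose, 20 mM HEPES pH8.0, 5 mM MgCl2; 1 h RT; residual ATP by Kinase-Glo Plus luminescence, qHTS format.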
CBFb-RUNX1 inh: qHTS Assay for Compounds Blocking the Interaction Between CBF-beta and RUNX1 for the Treatment of Acute Myeloid Leukemia; Runt-related transcription factor 1 (Homo sapiens) + Core-binding factor subunit beta …; AlphaScreen CBFb-His/RUNX1-biotin binding, biochemical; Potency, µM (titrated, usually from 59.8 µM), for the others: top-dose activity, negative = inhibition, most hits filed as inhibitors; 230,000 tested, under 10 active; note: % of control where 0% means no effect
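AlphaScreen proximity signal reports loss of binding between His-tagged CBF-beta and biotin-labelled RUNX1, each at 30 nM. Proteins are pre-associated for 20 minutes, compounds added for 15 minutes, then beads for 90 minutes, all at ambient temperature.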
PKM2 activator: qHTS Assay for Activators of Human Muscle isoform 2 Pyruvate Kinase. Pyruvate kinase PKM (Homo sapiens), P14618. Potency, µM (series often up to 57.5 µM), for the others: at the top dose activation, usual class: activators. purified PKM2, Kinase-Glo ATP luminescence, activation; response scale: 0% is enzyme alone, no compound. hit rate 0.34% among 260,000; note: potency is the fitted concentration of half-maximal effect; % is set by controls: 0 for no effect and ±100 for the full control effect; nearly all actives have a fitted effect of over 55% in size
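ATP formation by purified human PK-M2, quantified via coupled luciferase luminescence after 1 h at room temperature with 0.1 mM ADP and 0.5 mM PEP final.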
Luc counter: Counterscreen for Luciferase (Kinase-Glo TM) Inhibition; Kinase-Glo luciferase, ATP luminescence, 8 min; Luciferin 4-monooxygenase (Photuris pensylvanica), Q27757; AID 1379, 2008; hit rate 0.28% among 200,000; Potency, µM (series often up to 38.3 µM), without a hit: top-dose activity change, negative = inhibition, most hits filed as inhibitors; note: potency is the fitted concentration of half-maximal effect; % is set by controls: 0 for no effect and ±100 for the full control effect; nearly all actives have a fitted effect of over 60% in size
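Kinase-Glo luciferase light output from ATP and luciferin was measured with 10 uM ATP, within the enzyme's linear range. Buffer: 50 mM imidazole pH 7.2, 50 mM KCl, 7 mM MgCl2, 0.01% Tween 20, 0.05% BSA; luminescence read after 8 min at ambient temperature.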
Tb PFK inh: qHTS Assay to Find Inhibitors of T. brucei phosphofructokinase; T. brucei PFK, ADP-Glo luminescence; Potency, µM (titrated, usually from 57.5 µM), inactives show at the highest dose activity, negative = inhibition, usual class: inhibitors; hit rate 0.17% among 330,000; AID 485367, 2010;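 note: potency is the fitted concentration of half-maximal effect; 0% = uninhibited 1x PFK enzyme wells and -100% = no-enzyme wells; nearly all actives have a fitted effect of over 60% in size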
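PFK 1.25 nM, F6P 0.5 mM, ATP 0.1 mM, 0.1 M TEA pH 8.0, 5 mM MgCl2, 0.01% Tween20, 0.1% BSA; 45 min RT. ADP-Glo readout. qHTS titration up to 57 uM; curves fitted, compounds curve-classed.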
Active calls of the source: *; ? = inconclusive; / = no result given; ! = not confirmed by another sample; [ ] = dose if it differs, or a comment. Shown are actives, neighbours in structure and some others; about 0.56% of the full set was active somewhere. Calls come from the whole dose curve; as a rule, active = well fitted curve in the direction sought with a large enough effect; inconclusive = small, poorly fitted or top-dose-only effect, or another doubt; inactive = no such curve, though single readings can be large; an effect the other way counts as inactive or inconclusive.

SMILES | GALK inh | CBFb-RUNX1 inh | PKM2 activator | Luc counter | Tb PFK inh
Cc1ccc(-n2[nH]c(C)c(C=Nc3ccc4[nH]c(=O)[nH]c4c3)c2=O)cc1 | -2% | 1% | 9% | -13% | -1%
c1cc2c(cc1C1=NNC(=NC3CC3)SC1)OCCO2 | ? | -18% | -73% | 2.2µM* | ?
Cc1ccc(/C=C/C(=O)N2CCN(S(=O)(=O)c3c(C)c(C)cc(C)c3C)CC2)o1 | 0% | -15% | 3.2µM* | 2% | ?
Cc1ccc(N2C(=O)c3ccccc3C2O)nc1 (stereo not given) | 11% | 8% | -70% | 4.5µM* | ?
C[C@]12C[C@H](O)C3[C@@H](CCC4=CC(=O)CC[C@@]43C)[C@@H]1CC[C@@H]2C(=O)CO (stereo not given in full) | / | 15% | / | -7% | /
Cc1cc(C(=O)N/N=C/c2ccc(O)c(O)c2O)c(C)n1-c1ccccc1 | 0% | 13% | 28µM* | -7% | ?
Cc1c(F)cccc1NS(=O)(=O)c1ccc2c(c1)n(C)c(=O)c(=O)n2C | -2% | / | 0.71µM* | / | 0%
O=C(NCc1cccs1)C1CCN(S(=O)(=O)c2cccs2)CC1 | 0% | 3% | 16µM* | 0% | -7%
COc1ccc(COC(=O)NC2CCN(S(=O)(=O)c3ccc(OC)cc3)CC2)cc1 | 0% | 5% | 20µM* | -3% | 3%
Cc1cc(C)c(Cn2c3ccccc3c3cnn(CC(=O)NCc4ccccn4)c(=O)c32)c(C)c1 | 5% | / | / | / | -1%
CCc1ccc(/C=C2\CN(CC)Cc3c2nc2ccccc2c3C(=O)O)cc1 | 4% | 0% | 13µM* | -1% | 12%
CCCC[C@H](NC(=O)[C@H](CO)NC(=O)[C@H](Cc1ccc(O)cc1)NC(=O)[C@H](CO)NC(C)=O)C(=O)N[C@@H](CCC(=O)O)C(=O)N[C@@H](Cc1cnc[nH]1)C(=O)N[C@H](Cc1ccccc1)C(=O)N[C@@H](CCCNC(=N)N)C(=O)N[C@@H](Cc1c[nH]c2ccccc12)C(=O)NCC(=O)N[C@@H](CCCCN)C(=O)N1CCC[C@H]1C(=O)N[C@H](C(N)=O)C(C)C | / | 3% | / | / | /
C/C(=N\NC(=O)C1=NNC(=O)C1C)c1cccs1 (stereo not given) | 0% | -5% | -54% | 10µM* | -2%
O=S(=O)(Nc1ccc(N2CCOCC2)nn1)c1ccccc1 | 4% | 1% | 14µM* | / | -2%
CCc1sc(C(=O)N2CCc3ccccc32)cc1C | 11% | ? | -24% | 11µM* | -6%
Clc1ccc(OCc2nc(-c3ccccn3)no2)c(Br)c1 | 0% | 4% | 5% | -11% | -2%
Cc1ccc(-c2nc3c(c(=O)[nH]c(=O)n3Cc3ccccc3)n2Cc2ccccc2)o1 | 8% | 10% | 18µM* | -3% | -26%
COc1ccc2c(=O)c(-c3ccccc3)coc2c1 | 15% | 21%[21.7 µM] | -16% | 2.8µM*! | -2%
CCS(=O)(=O)c1ccc(Sc2nncn2C)c([N+](=O)[O-])c1 | 1% | 11% | / | 2% | -1%
Oc1ccc(CNc2ccc(C(F)(F)F)cc2Cl)c2cccnc12 | / | / | / | / | -3%
CC1CCCCN1CCCNC(=O)c1ccc(Cc2nc3ccccc3[nH]2)cc1 (stereo not given) | / | / | / | -2% | /
CN[C@@H](CCCN=C(N)N)C(=O)N[C@@H](CCCCN)C(=O)N1CCC[C@H]1C(=O)N[C@@H](Cc1c[nH]c2ccccc12)C(=O)N[C@H](C(=O)N[C@H](CC(C)C)C(=O)O)C(C)(C)C | / | 9% | / | / | /
Cc1ccc(S(=O)(=O)/N=c2\ccc(Cl)cn2C(F)F)cc1 | -2% | -1% | 25µM* | / | 0%
COC(=O)c1ccc(C(c2c(N)n(Cc3ccccc3)c(=O)n(C)c2=O)N2CCOCC2)cc1 (stereo not given) | 1% | -12% | 13µM* | 1% | -11%
COc1ccc(-c2cc(C(=O)N/N=C/c3ccc(O)cc3)[nH]n2)cc1 | / | / | / | -4% | /
SMILES | GALK inh | CBFb-RUNX1 inh | PKM2 activator | Luc counter | Tb PFK inh
COc1ccc(C(=O)Nc2cc(C(=O)c3ccccc3)c(C)oc2=O)cc1 | -3% | 0% | ? | -2% | ?
CCCCCCCCCCCCCC[C@@H](O)[C@@H](O)[C@@H](N)CO | / | 3% | / | / | /
COc1ccc(N2CCN(S(=O)(=O)c3ccc(OC)cc3)CC2)cc1 | 1% | -16% | 11% | -1% | 1%
CC(=O)N1CCCc2cc(S(=O)(=O)Nc3ccccc3C)ccc21 | 14% | / | 4% | / | 4%
CC(/C=N/N1CCN(c2ccccc2)CC1)=C\c1ccco1 | / | -16% | -24% | 7.9µM* | -5%
COc1ccc(N=CC2=C(O)c3ccccc3C2=O)cc1 | 1% | -2% | -33% | 4.5µM* | 2%
O=C(c1ccccc1)N1CCN(S(=O)(=O)c2cccs2)CC1 | -4% | / | 5% | / | -3%
CSc1nc(N)nc(SCC(=O)Nc2ccc(Cl)cc2)c1C#N | -3% | 0% | 4µM* | -3% | 2%
O=C(COc1ccc(S(=O)(=O)N2CCc3ccccc32)cc1Cl)NCc1ccccn1 | -1% | 12% | 16µM* | 2% | -4%
CC(C)(C)OC(=O)NC(NC(=O)OCC1c2ccccc2-c2ccccc21)C(=O)O (stereo not given) | / | -19% | / | / | /
C(=C\c1nc2ccccc2[nH]1)/c1ccccc1 | 11% | 5% | -63% | 3.5µM* | -24%
CC(/C=N/NC(=O)CSc1nc2ccccc2n1C)=C\c1ccco1 | 0% | ? | 5µM* | -6% | -2%
O=c1cc(CSc2nnnn2-c2ccccc2)nc2scc(-c3ccccc3)n12 | -2% | 2% | 25µM* | 1% | -1%
c1ccc(C(c2cccc3c2ccc2ccccc23)[C@H](c2ccccc2)c2cccc3c2ccc2ccccc23)cc1 (stereo not given in full) | / | / | / | -3%[7.66 µM] | /
CSc1ccc(C2Nc3ccccc3-c3cc(C)nn32)cc1 (stereo not given) | 3% | 2% | 2% | / | 1%
CN(C)CCNC(=O)c1ccc(-n2c(=O)c(=O)[nH]c3ccccc32)cc1 | / | / | / | 0% | /
Oc1ccc(Cc2cc(Cl)cc(Cl)c2O)cc1Cl | / | / | / | -2%[7.66 µM] | /
COc1ccc(/C=N/Nc2nccnc2Cl)cc1 | 5% | 2% | -79% | 7.1µM* | -29%
CCCn1c(-c2ccc(F)cc2)nc2c(N3CCCN(Cc4ccccc4)CC3)nc(C)nc21 | / | -2% | 1% | 1% | /
Clc1ccc(-c2nc(-c3ccccn3)no2)cc1Cl | 0% | 6% | -25% | 10µM* | 1%
O=C(c1cccs1)N(Cc1ccco1)Cc1cc2ccccc2[nH]c1=O | 0% | -4% | 22µM* | 1% | 0%
Cc1ccc(-c2nc3c(c(=O)[nH]c(=O)n3Cc3ccccc3)n2C)o1 | 0% | / | ? | -5% | 0%
COc1ccc(SCC(CC(C)C)N2CCN(CCc3ccccc3)CCC2=O)cc1 (stereo not given) | / | 8% | / | / | /
